# Reference: PubChem BioAssay AID463173 (ICCB-Longwood Screening Facility, Harvard Medical School, 2010)
# Among all 52,000 compounds or so, about 4,300 (8.3%) were called active. Rule as the data show it: active = survival mostly below about 52% (no sharp cut-off); inactive = mostly above about 56%. The full list was thinned out, with actives kept by preference.
# System: DeltatarO mutant
# Test: growth inhibition of S. aureus wild type versus tarO mutant, primary screen, teichoic acid synthesis inhibitors, RN4220, OD600 (AID 463173)
# Details: OD600, 18 h, hits give low values, screened at 18.75 µg/mL (by protocol)
row,SMILES,survival
1,COc1ccc(-c2nc3ccccc3o2)cc1NC(=O)c1ccc(-c2cccc(Cl)c2C)o1,58% (inactive)
2,Cc1ccc(CNC(=O)C2COc3ccccc3C2)cc1 (centres undefined),117% (inactive)
3,O=S(=O)(Nc1ccc(-c2ccc(N3CCCC3)nn2)cc1)c1ccccc1Cl,66% (inactive)
4,CCc1ccc(NC(=O)C(=O)NCCc2csc(-c3ccc(C(F)(F)F)cc3)n2)cc1,99% (inactive)
5,CCN(CC)S(=O)(=O)c1nnc(NC(=O)c2ccc(C)cc2)s1,63% (inactive)
6,Cc1cccc(C(=O)Nc2nnc(S(=O)(=O)N(C)c3ccccc3C)s2)c1,32% (active)
7,CCC12CN3CC(C)(CN(C1)C3c1ccc(O)cc1O)C2=O (centres undefined),78% (inactive)
8,CCOc1cc(C(=O)OCc2cc(=O)n3nc(C4CC4)sc3n2)cc(OCC)c1OCC,79% (inactive)
9,COc1cccc2cc(-c3nc4ccc(C)cc4[nH]3)c(=O)oc12,98% (inactive)
10,CCNc1nc(Oc2ccc(=O)n(-c3ccccc3)n2)nc(N(C)C)n1,84% (inactive)
11,Cc1cc2nc(-c3cccc(NC(=O)c4cccc5ccccc45)c3)oc2cc1C,57% (inactive)
12,Cc1nn2c(=O)cc(COC(=O)COc3ccc(F)cc3)nc2s1,94% (inactive)
13,COc1ccccc1NC(=O)C1=C(C)Nc2nc(CCCO)nn2C1c1cccc(O)c1 (centres undefined),144% (inactive)
14,COc1ccc(Br)cc1C1Sc2ccccc2NC2=C1C(=O)c1ccccc12 (centres undefined),31% (active)
15,c1ccc(CNc2nc3ccccc3c3nc(-c4ccccc4)nn23)cc1,54% (inactive)
16,CCOC(=O)c1cc(-c2ccccc2)n(CCC(=O)Nc2cc(C)cc(C)c2)c1C,99% (inactive)
17,O=C1C2C3c4ccccc4C(c4ccccc43)C2C(=O)N1CN1CCOCC1 (centres undefined),78% (inactive)
18,CCOc1ccc(-c2nnc(SCC(=O)NC3CCCCC3)nc2-c2ccc(OCC)c(OC)c2)cc1OC,78% (inactive)
19,COc1cccc(-c2nnc(SCC(=O)NC3CCCCC3)o2)c1,73% (inactive)
20,CCOC(=O)C1CCN(C(c2cc3ccc(OC)cc3n3nnnc23)c2nnnn2C2CCCC2)CC1 (centres undefined),101% (inactive)
21,Cc1nnc2c3ccccc3nc(N3CCN(c4ccccc4)CC3)n12,77% (inactive)
22,Cc1ccccc1Oc1nc2c(c(=O)n(C)c(=O)n2C)n1Cc1ccc(Br)cc1,143% (inactive)
23,CCOc1ccc(/C=C/C(=O)Nc2sc3c(c2C(=O)OC)C(C(=O)OC)CC3)cc1 (centres undefined),56% (inactive)
24,CCOC(=O)Cn1c(=O)n(-c2ccccc2OC)c2nc(-c3ccccc3)nc(C(N)=O)c21,-1% (active)
25,CSc1nnc(-c2ccncc2)n1C,97% (inactive)
26,CC(=O)Nc1ccc(Nc2ncnc3sc4c(c23)CCCC4)cc1,76% (inactive)
27,COc1ccc(-n2c(=O)c3ccccc3n(Cc3ccccc3Cl)c2=O)cc1,110% (inactive)

row,SMILES,survival
1,COc1cccc(-n2c(=O)c3c(C)c(C(=O)N(C)C)sc3n(Cc3ccc(F)cc3Cl)c2=O)c1,92% (inactive)
2,Cc1ccc(CNC(=O)CCC(=O)N2Cc3ccccc3Oc3ncccc32)cc1,71% (inactive)
3,Cc1ccn2c(Nc3c(C)cccc3C)c(-c3ccsc3)nc2c1,35% (active)
4,COc1ccccc1CNC(=O)C1CCN(c2nc3ccc(Cl)cc3[nH]2)CC1,25% (active)
5,Cc1nc(N2CCN(C(=O)c3ccco3)CC2)c2c3c(sc2n1)CC(C(C)(C)C)CC3 (centres undefined),77% (inactive)
6,O=C(Nc1ccc(OC(F)(F)F)cc1)c1noc2c1CCCC2,65% (inactive)
7,CC1=C(C(=O)Nc2cccc(C)c2C)C2(CCCCC2)OC1=O,89% (inactive)
8,CSc1ccc(-c2nc3cc(C)ccn3c2Nc2ccc(C)cc2)cc1,95% (inactive)
9,CCCCN(C)C(=O)c1ccc2c(c1)N(Cc1cccc(Cl)c1)C(=O)c1ccccc1S2=O (centres undefined),99% (inactive)
10,COc1cc(NC(=O)c2sc3nc4n(c(=O)c3c2C)CCCCC4)cc(OC)c1OC,42% (active)
11,Cc1ccc(S(=O)(=O)c2cn(CC(=O)Nc3ccc(Cl)cc3)c3ccc(F)cc3c2=O)cc1C,53% (inactive)
12,Cc1cc(C)cc(NC(=O)CSc2nnc(COc3ccccc3Cl)o2)c1,12% (active)
13,Cc1ccc(CCNC(=O)CCSCc2ccccc2F)cc1,-4% (active)
14,CCc1ccccc1NC(=O)C1=C(C)C(=O)OC12CCCCCC2,58% (inactive)
15,CCCNS(=O)(=O)c1cc(-c2nnc3c4ccccc4c(C)nn23)ccc1OC,100% (inactive)
16,CCOc1ccc(CCNC(=O)c2c(C)oc3ncn(CC(C)C)c(=O)c23)cc1,72% (inactive)
17,COc1ccc(Cl)cc1NC(=O)COC(=O)CC(C)(C)CC1=NS(=O)(=O)c2ccccc2N1,70% (inactive)
18,Cc1cccc2cc(CN(Cc3ccco3)C(=O)c3ccccc3)c(=O)[nH]c12,95% (inactive)
19,Cc1cc(C)cc(OC(C)C(=O)Nc2nonc2-c2ccc(Br)cc2)c1 (centres undefined),14% (active)
20,COc1ccc(C)cc1NS(=O)(=O)c1ccc2c3c(cccc13)C(=O)N2,58% (inactive)
21,O=S(=O)(c1ccc2nsnc2c1)N1CCCCC1,66% (inactive)
22,CC(=O)c1ccc(N2CCN(C(=O)C3CCN(S(=O)(=O)c4cn(C)cn4)CC3)CC2)cc1,69% (inactive)
23,Clc1ccc(CNc2ncnc3onc(-c4ccc(Cl)cc4)c23)cc1,133% (inactive)
24,Cc1ccc(C)c(N2CCN(c3nc4ccc(C)cc4nc3-n3nc(C)cc3C)CC2)c1,102% (inactive)
25,Cc1ccc(CNc2nc(-c3ccco3)nn2C(=O)c2ccccc2[N+](=O)[O-])cc1,111% (inactive)
26,CCCc1nn2c(=O)cc(COC(=O)c3ccco3)nc2s1,77% (inactive)
27,CCOc1ccc(CNC(=O)c2ccc(-c3nc(CS(=O)(=O)c4ccccc4)c(C)o3)cc2)cc1,76% (inactive)
